{"source": "paper PMC12864922", "about": "“TDP-43 directly inhibits mRNA accumulation in neurites through modulation of mRNA stability”", "binders": {"B1": {"name": "ENSMUSG00000029636.443|Wasf3 (ssRNA)", "RNA": "GGGAGUUCUACAGUCCGACGAUCGCUUCGAUAUCCGCAUGCUAGUGGGUGGAUUCAUGAUGGAUGGAUGGAUGGAUGGAUGGAUGGAUGGAUGGAUGAGUGGAUGGAUAAUAGGUUGAUGGGUGGAUAGGUAGAUGAGUGAAUAGAUAGAUAUAGAUCAGUGGGAGGAUUGGAAAGUAGGUGAAUGAAUGGAUGGCAGAUAGAUGGAUCAAUUACAGAUGGAUGGAUGCAUGGAAUAGAUAGGUGGAUGGGUGGUGGCUAGAAGGUGCCUGAGUCUGCACAUCACUGCACUGAGAAGGCAAAUCUCUUGCGGUCGCACUAGUGUGGAAUUCUCGGGUGUCAAGG"}, "B2": {"name": "ENSMUSG00000029636.441|Wasf3 (ssRNA)", "RNA": "GGGAGUUCUACAGUCCGACGAUCGCUUCGAUAUCCGCAUGCUAGUGGAUGGUUGAGUGGGUGGAUUCAUGAUGGAUGGAUGGAUGGAUGGAUGGAUGGAUGGAUGGAUGAGUGGAUGGAUAAUAGGUUGAUGGGUGGAUAGGUAGAUGAGUGAAUAGAUAGAUAUAGAUCAGUGGGAGGAUUGGAAAGUAGGUGAAUGAAUGGAUGGCAGAUAGAUGGAUCAAUUACAGAUGGAUGGAUGCAUGGAAUAGAUAGGUGGAUGGGUGGUGGCUAGAAGGUGCCUGAGUCUGCACAUCACUGCACUCUCUUGCGGUCGCACUAGUGUGGAAUUCUCGGGUGUCAAGG"}, "B3": {"name": "ENSMUSG00000029636.439|Wasf3 (ssRNA)", "RNA": "GGGAGUUCUACAGUCCGACGAUCGCUUCGAUAUCCGCAUGCUAGGAUGAUAGGUGGUGGAUGGUUGAGUGGGUGGAUUCAUGAUGGAUGGAUGGAUGGAUGGAUGGAUGGAUGGAUGGAUGAGUGGAUGGAUAAUAGGUUGAUGGGUGGAUAGGUAGAUGAGUGAAUAGAUAGAUAUAGAUCAGUGGGAGGAUUGGAAAGUAGGUGAAUGAAUGGAUGGCAGAUAGAUGGAUCAAUUACAGAUGGAUGGAUGCAUGGAAUAGAUAGGUGGAUGGGUGGUGGCUAGAAGGUGCCUGAGUCUGCACUCUUGCGGUCGCACUAGUGUGGAAUUCUCGGGUGUCAAGG"}, "B4": {"name": "ENSMUSG00000029636.442|Wasf3 (ssRNA)", "RNA": "GGGAGUUCUACAGUCCGACGAUCGCUUCGAUAUCCGCAUGCUAGGUUGAGUGGGUGGAUUCAUGAUGGAUGGAUGGAUGGAUGGAUGGAUGGAUGGAUGGAUGAGUGGAUGGAUAAUAGGUUGAUGGGUGGAUAGGUAGAUGAGUGAAUAGAUAGAUAUAGAUCAGUGGGAGGAUUGGAAAGUAGGUGAAUGAAUGGAUGGCAGAUAGAUGGAUCAAUUACAGAUGGAUGGAUGCAUGGAAUAGAUAGGUGGAUGGGUGGUGGCUAGAAGGUGCCUGAGUCUGCACAUCACUGCACUGAGAAGCUCUUGCGGUCGCACUAGUGUGGAAUUCUCGGGUGUCAAGG"}, "B5": {"name": "ENSMUSG00000029636.450|Wasf3 (ssRNA)", "RNA": "GGGAGUUCUACAGUCCGACGAUCGCUUCGAUAUCCGCAUGCUAGAUGGAUGGAUGAGUGGAUGGAUAAUAGGUUGAUGGGUGGAUAGGUAGAUGAGUGAAUAGAUAGAUAUAGAUCAGUGGGAGGAUUGGAAAGUAGGUGAAUGAAUGGAUGGCAGAUAGAUGGAUCAAUUACAGAUGGAUGGAUGCAUGGAAUAGAUAGGUGGAUGGGUGGUGGCUAGAAGGUGCCUGAGUCUGCACAUCACUGCACUGAGAAGGCAAAUGAGUACAUUAUACUAUUAGCACCAAACCCCAAGCUUCAGUAUCUCUUGCGGUCGCACUAGUGUGGAAUUCUCGGGUGUCAAGG"}, "B6": {"name": "ENSMUSG00000029636.438|Wasf3 (ssRNA)", "RNA": "GGGAGUUCUACAGUCCGACGAUCGCUUCGAUAUCCGCAUGCUAGUGAAUGGAUGAUAGGUGGUGGAUGGUUGAGUGGGUGGAUUCAUGAUGGAUGGAUGGAUGGAUGGAUGGAUGGAUGGAUGGAUGAGUGGAUGGAUAAUAGGUUGAUGGGUGGAUAGGUAGAUGAGUGAAUAGAUAGAUAUAGAUCAGUGGGAGGAUUGGAAAGUAGGUGAAUGAAUGGAUGGCAGAUAGAUGGAUCAAUUACAGAUGGAUGGAUGCAUGGAAUAGAUAGGUGGAUGGGUGGUGGCUAGAAGGUGCCUGAGCUCUUGCGGUCGCACUAGUGUGGAAUUCUCGGGUGUCAAGG"}, "B7": {"name": "ENSMUSG00000029636.449|Wasf3 (ssRNA)", "RNA": "GGGAGUUCUACAGUCCGACGAUCGCUUCGAUAUCCGCAUGCUAUGGAUGGAUGGAUGGAUGAGUGGAUGGAUAAUAGGUUGAUGGGUGGAUAGGUAGAUGAGUGAAUAGAUAGAUAUAGAUCAGUGGGAGGAUUGGAAAGUAGGUGAAUGAAUGGAUGGCAGAUAGAUGGAUCAAUUACAGAUGGAUGGAUGCAUGGAAUAGAUAGGUGGAUGGGUGGUGGCUAGAAGGUGCCUGAGUCUGCACAUCACUGCACUGAGAAGGCAAAUGAGUACAUUAUACUAUUAGCACCAAACCCCAAGCUUCUCUUGCGGUCGCACUAGUGUGGAAUUCUCGGGUGUCAAGG"}, "B8": {"name": "ENSMUSG00000029636.445|Wasf3 (ssRNA)", "RNA": "GGGAGUUCUACAGUCCGACGAUCGCUUCGAUAUCCGCAUGCUAAUGAUGGAUGGAUGGAUGGAUGGAUGGAUGGAUGGAUGGAUGAGUGGAUGGAUAAUAGGUUGAUGGGUGGAUAGGUAGAUGAGUGAAUAGAUAGAUAUAGAUCAGUGGGAGGAUUGGAAAGUAGGUGAAUGAAUGGAUGGCAGAUAGAUGGAUCAAUUACAGAUGGAUGGAUGCAUGGAAUAGAUAGGUGGAUGGGUGGUGGCUAGAAGGUGCCUGAGUCUGCACAUCACUGCACUGAGAAGGCAAAUGAGUACAUUAUACUCUUGCGGUCGCACUAGUGUGGAAUUCUCGGGUGUCAAGG"}, "B9": {"name": "ENSMUSG00000029636.440|Wasf3 (ssRNA)", "RNA": "GGGAGUUCUACAGUCCGACGAUCGCUUCGAUAUCCGCAUGCUAUAGGUGGUGGAUGGUUGAGUGGGUGGAUUCAUGAUGGAUGGAUGGAUGGAUGGAUGGAUGGAUGGAUGGAUGAGUGGAUGGAUAAUAGGUUGAUGGGUGGAUAGGUAGAUGAGUGAAUAGAUAGAUAUAGAUCAGUGGGAGGAUUGGAAAGUAGGUGAAUGAAUGGAUGGCAGAUAGAUGGAUCAAUUACAGAUGGAUGGAUGCAUGGAAUAGAUAGGUGGAUGGGUGGUGGCUAGAAGGUGCCUGAGUCUGCACAUCACCUCUUGCGGUCGCACUAGUGUGGAAUUCUCGGGUGUCAAGG"}, "B10": {"name": "ENSMUSG00000029636.444|Wasf3 (ssRNA)", "RNA": "GGGAGUUCUACAGUCCGACGAUCGCUUCGAUAUCCGCAUGCUAGGAUUCAUGAUGGAUGGAUGGAUGGAUGGAUGGAUGGAUGGAUGGAUGAGUGGAUGGAUAAUAGGUUGAUGGGUGGAUAGGUAGAUGAGUGAAUAGAUAGAUAUAGAUCAGUGGGAGGAUUGGAAAGUAGGUGAAUGAAUGGAUGGCAGAUAGAUGGAUCAAUUACAGAUGGAUGGAUGCAUGGAAUAGAUAGGUGGAUGGGUGGUGGCUAGAAGGUGCCUGAGUCUGCACAUCACUGCACUGAGAAGGCAAAUGAGUACCUCUUGCGGUCGCACUAGUGUGGAAUUCUCGGGUGUCAAGG"}}, "note": "Over roughly 9,900 sequences, “r (bound/input frequency ratio)” has its median near 0.7; the highest 2% begin near 6.5. This excerpt belongs to a sample that is enriched for the highest values.", "data": [{"target": "TDP-43 (Homo sapiens, UniProt Q13148 1-414)", "sequence (Q13148 whole entry)": "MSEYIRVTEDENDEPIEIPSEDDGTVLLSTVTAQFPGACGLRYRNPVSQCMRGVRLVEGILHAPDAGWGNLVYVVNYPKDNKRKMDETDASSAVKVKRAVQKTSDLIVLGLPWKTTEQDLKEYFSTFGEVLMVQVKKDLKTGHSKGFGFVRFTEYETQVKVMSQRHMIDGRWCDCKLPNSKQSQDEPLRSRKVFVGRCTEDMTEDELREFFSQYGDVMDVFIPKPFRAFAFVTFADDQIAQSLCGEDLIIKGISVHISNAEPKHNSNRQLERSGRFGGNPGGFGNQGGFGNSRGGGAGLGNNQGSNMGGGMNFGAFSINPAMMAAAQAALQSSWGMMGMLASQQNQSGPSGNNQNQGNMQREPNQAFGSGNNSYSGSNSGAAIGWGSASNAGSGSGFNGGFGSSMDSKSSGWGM", "test": "RNA Bind-n-Seq with designed 260-mer pool; 25 mM Tris-HCl, 150 mM KCl, 3 mM MgCl2, BSA (printed 500 mg/mL), 20 units/mL SUPERase IN; pH not stated; 500 nM RNA pool, 1 h, 4 C; TDP-43 5, 50, 500 nM; high values mean tight binding", "details": "protein: recombinant; tags: SBP (GST cleaved off with PreScission; pGEX-GST-SBP)", "method_in_brief": "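Recombinant SBP-tagged TDP-43 at 5, 50 or 500 nM was captured on streptavidin beads, then incubated 1 h at 4 °C with 500 nM of an in vitro-transcribed 260-nt 3′ UTR oligo pool in 25 mM Tris-HCl, 150 mM KCl, 3 mM MgCl2, BSA and SUPERase IN. Bound RNA was washed, eluted with biotin, reverse transcribed, PCR-amplified and sequenced. Binding is R, each oligo's mapped-read-normalized abundance in the bound sample divided by its abundance in input. Duplicates used two independent protein batches.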", "values": [{"binder": "B1", "binding signal": "5.07 R (bound/input frequency ratio)"}, {"binder": "B2", "binding signal": "7.11 R (bound/input frequency ratio)"}, {"binder": "B3", "binding signal": "5.9 R (bound/input frequency ratio)"}, {"binder": "B4", "binding signal": "5.86 R (bound/input frequency ratio)"}, {"binder": "B5", "binding signal": "6.13 R (bound/input frequency ratio)"}, {"binder": "B6", "binding signal": "8.37 R (bound/input frequency ratio)"}, {"binder": "B7", "binding signal": "6.51 R (bound/input frequency ratio)"}, {"binder": "B8", "binding signal": "5.13 R (bound/input frequency ratio)"}, {"binder": "B9", "binding signal": "7.49 R (bound/input frequency ratio)"}, {"binder": "B10", "binding signal": "4.6 R (bound/input frequency ratio)"}]}]}
